Assay outcomes (PubChem)
Rab9 promoter act: activates the Rab9 promoter; AID 485297; Potency, µM (top dose mostly 9.22 µM), for inactives: at the top dose activation, negative = inhibition, usual class: activators; Huh7 Rab9 promoter-luciferase reporter, luminescence, 24 h; actives 2.8% (n = 320,000); also: % of control where 0% means no effect; nearly all actives have a fitted effect of over 60% in size
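Luminescence read-out: Huh7 cells stably expressing Rab9-luciferase, treated 24 h with compound at 37 °C, then lysed with luciferase reagent for 10 min at ambient before reading.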
SMN2 splice enh: SMN2 splice variant enhancement | HEK293 SMN2-luciferase splicing reporter, luminescence, 30-36 h | Potency, µM (titrated, usually from 46.1 µM), for the others: at the top dose activity change, positive = activation, most hits filed as activators | actives 2.8% (n = 210,000); also: % of control where 0% means no effect; nearly all actives have a fitted effect of over 55% in size
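qHTS luciferase splicing reporter: luminescence rises when SMN2 exon 7 is included in transfected HEK293 cells. Compound exposure lasted 30-36 h at 37C, with 4.5 mM final sodium butyrate as control, followed by a ONE-Glo read.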
ELG1 genotox: genotoxicity induction in ELG1-luciferase HEK293T cells; HEK293T ELG1-luciferase reporter, luminescence, 16 h; AID 504466; actives 1.3% (n = 330,000); Potency, µM (top dose mostly 46 µM), without a hit: at the top dose activity change, positive = activation, usual class: activators; also: % of control where 0% means no effect; nearly all actives have a fitted effect of over 60% in size
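Screening used a luciferase reporter fused to human ELG1 in HEK293T cells. Luminescence was read on a CCD plate imager after 16 hr exposure and 30 min ONE-Glo incubation.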
uPA generation: blocks generation of uPA at the cell surface | cell surface uPA generation assay, qHTS | actives 0.31% (n = 330,000) | AID 540303 | Potency, µM (doses to about 38.3 µM), inactives show at the highest dose activity change, negative = inhibition, actives largely listed as inhibitors; active = well fitted inhibition curve with a large enough effect; inconclusive = small, poorly fitted or top-dose-only effect; inactive = no such curve, though single readings can be large or run the other way; tested in mouse RAW 264.7 cells; also: % is scaled to controls: 0 for no effect and ±100 for the full control effect; nearly all actives have a fitted effect of over 55% in size
FLuc counter: firefly luciferase modulation, counter-screen for miR-21 project; Potency, µM (series often up to 57.5 µM), for the others: top-dose activity change, negative = inhibition, hits mostly inhibitors; P08659; actives 6.9% (n = 360,000); purified FLuc, Km substrates, luminescence inhibition;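 also: plate controls were vehicle for no effect and reference inhibitor for full effect; nearly all actives have a fitted effect of over 55% in size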
Target sequence (P08659 whole entry, looked up): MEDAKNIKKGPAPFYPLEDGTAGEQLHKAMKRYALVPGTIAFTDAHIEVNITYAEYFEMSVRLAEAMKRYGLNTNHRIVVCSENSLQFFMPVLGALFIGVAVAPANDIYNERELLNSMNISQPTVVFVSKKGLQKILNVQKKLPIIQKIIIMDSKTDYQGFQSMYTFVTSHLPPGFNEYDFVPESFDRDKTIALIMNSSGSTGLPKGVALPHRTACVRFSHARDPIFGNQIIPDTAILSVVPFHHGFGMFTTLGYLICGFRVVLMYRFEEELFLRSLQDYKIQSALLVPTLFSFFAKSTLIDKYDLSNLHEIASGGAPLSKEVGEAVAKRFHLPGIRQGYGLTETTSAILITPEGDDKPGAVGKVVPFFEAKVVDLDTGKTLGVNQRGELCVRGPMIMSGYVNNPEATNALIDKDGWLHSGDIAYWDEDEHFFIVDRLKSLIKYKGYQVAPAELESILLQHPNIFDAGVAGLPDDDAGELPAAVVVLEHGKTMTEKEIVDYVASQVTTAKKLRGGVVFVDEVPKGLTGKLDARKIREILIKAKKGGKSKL
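Biochemical qHTS of compounds, final roughly 60 µM downward over six points, against 10 nM purified firefly luciferase using Km concentrations of substrates (10 uM D-luciferin, 10 uM ATP) in Tris acetate pH 7.5 buffer; luminescence output.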
NPC1 promoter act: activators of NPC1 promoter | Huh7 NPC1 promoter luciferase reporter, 24 h | Potency, µM (series often up to 9.22 µM), for inactives: at the highest dose activation, usual class: activators | actives 2.4% (n = 320,000); also: % of control where 0% means no effect; nearly all actives have a fitted effect of over 60% in size
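Compounds in DMSO were transferred onto Huh7 NPC1-luciferase reporter cells pre-incubated 2 h; after 24 h at 37 °C, Amplite reagent was dispensed and luminescence recorded 10 min later.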
* marks the source's active call; other numbers are inactive results; u = inconclusive; x = not tested or not shown; ! = not active in a repeat; [ ] = dose if it differs, or a comment. Sampled rows, rich in hits. Any-hit rate of the full collection: about 7.3%. Unless noted, calls follow the shape of the dose curve; as a rule, active = well fitted curve in the direction sought with a large enough effect; inconclusive = small, poorly fitted or top-dose-only effect, or another doubt; inactive = no such curve, though single readings can be large; an effect the other way counts as inactive or inconclusive. Potency is read from the fitted curve at half-maximal effect.

SMILES | Rab9 promoter act | SMN2 splice enh | ELG1 genotox | uPA generation | FLuc counter | NPC1 promoter act
O=C(O)/C=C\C(=O)Nc1ccc(Oc2ccc(Br)cc2)cc1 | -3% | -12% | 0% | -4% | 19µM* | -1%
C=CCn1c(O)c(C(CC)=Nc2cc(OC)ccc2OC)c(=O)[nH]c1=O | 3% | u | 23µM* | 4% | 8% | -3%
O=C(Oc1ccc2cc(Br)ccc2c1)N1CCCCCC1 | 4µM* | u | 23µM* | x | 6.7µM* | u
CCN(CC)C(=O)[C@H]1C[C@H](CC(=O)NCc2ccc(OC)c(OC)c2)C(=O)N2CCc3c([nH]c4ccc(Cl)cc34)[C@]12C | x | x | -4% | 10µM* | x | x
CN1C(=O)C(=Cc2ccc(N3CCCCCC3)o2)C(=O)N(C)C1=S | u | 20% | u | 3% | 11µM* | u
N=C1c2ccccc2CN1CC(=O)c1ccccc1 | u | 11µM* | u | -15% | 15µM* | 6%
CCC12CCN(CC3CC3)CC1Oc1c(C)cccc12 (stereo unspecified) | x | x | x | x | 4% | x
O=C1NC(=O)N(c2cccc(Br)c2)C(=O)/C1=C/c1ccsc1 | -7% | x | 0% | -4% | 17µM* | -2%
N[C@@H](Cc1c[nH]c2cc([N+](=O)[O-])ccc12)C(=O)O | x | -4%[9.22 µM] | x | x | x | x
O=C(CSc1nnc(NC(=O)c2cccc(F)c2)s1)NCc1ccco1 | u | x | 26% | -9% | 3.4µM* | u
Cc1cc(C)cc(N2C(=O)NC(=O)/C(=C\C=C\c3ccco3)C2=O)c1 | -3% | -4% | -18% | -13% | u | -11%
CN(C(=O)Oc1ccc([N+](=O)[O-])cc1)c1ccccc1 | -5% | u | 4% | 1% | 3% | -1%
BrCC1C[n+]2c(SCc3ccccc3)nc3sc4c(c3c2O1)CCCC4 (stereo unspecified) | 0% | x | u | -10% | u | 4%
O=C1NC(=O)C(=Cc2cc3c(cc2[N+](=O)[O-])OCO3)C(=O)N1 | 1% | 3% | 0% | -9% | -23% | 0%
Cn1ncnc2c(=O)n(C)c(=O)nc1-2 | -57% | -11% | -17% | 1.1µM* | -4% | -55%
Cc1cc2c(C(C)C)c(O)c(O)c(C=O)c2c(O)c1-c1c(C)cc2c(C(C)C)c(O)c(O)c(C=O)c2c1O | -41%[46.1 µM] | -92% | u | x | 13µM*! | -31%[46.1 µM]
CC(=O)Nc1ccccc1C(=O)OCC(=O)c1ccc2c(c1)OCCO2 | 3.5µM* | x | 11% | -6% | 0.76µM* | u
NS(=O)(=O)c1ccc(N=Nc2c(O)[nH]c(=S)[nH]c2=O)cc1 | 9% | x | -3% | -8% | u | -1%
CC[C@@H]1[C@@H]2Cc3ccc(O)cc3[C@@]1(CC)CCN2C | x | 1%[9.22 µM] | x | x | x | x
Nc1nnnn1CCO | x | -3%[9.22 µM] | x | x | x | x
O=C1NC(=S)NC(=O)C12C(c1ccc(F)cc1)NC(=S)NC2c1ccc(F)cc1 (stereo unspecified) | 1% | 1.6µM* | 0% | 2% | 1% | -3%
Cl/C=C/Cl | x | -4% | x | x | x | x
O=C1NC(=O)N(c2ccc(Br)cc2)C(=O)/C1=C/c1ccsc1 | 0% | x | 0% | -2% | u | -8%
c1ccc(CN2CCc3nc4ccccc4cc3C2)cc1 | u | x | u | -3% | 12µM* | u
